Measured values as given in PubChem BioAssay AID1508621 (National Center for Advancing Translational Sciences (NCATS), 2021).
Inconclusive results are not listed. Values without a mark were called inactive. Calls of active or inactive are those of the source. The call rests on the fitted dose curve; in most records, active means well fitted inhibition curve with a large enough effect; inconclusive means small, poorly fitted or top-dose-only effect; inactive means no such curve, though single readings can be large or run the other way.

Experiment: Confirmatory qHTS for Identification of Small Molecule Inhibitors of Huntingtin Promoter Activity; further: nearly all actives have a fitted effect of over 65% in size;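 on activity change, negative = inhibition: 0% = vehicle control and -100% = zero luminescence signal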
Conditions: HEK293 HTT promoter firefly luciferase reporter, 24 h; series mostly up to 57.5 µM; activity change, negative = inhibition: at the top concentration
Summary of the method: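 HEK293 luciferase reporter cells, 2,500/well, cultured 24 h, then exposed to compounds at up to 57.5 uM final for 24 h at 37C. Firefly luciferase luminescence read; normalized to vehicle (0%) and zero RLU (-100%).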
Potency means the concentration at half of the fitted maximal effect.

| Structure (SMILES) | activity change, negative = inhibition | Potency |
| --- | --- | --- |
| COc1ccccc1N1CCN(S(=O)(=O)c2ccc(F)c(C(=O)Nc3ccc(Cl)cc3C(F)(F)F)c2)CC1 | -15.9% | – |
| CC(C)(C)C(=O)NCCc1nc2ccccc2n1CCCCOc1ccc(Cl)cc1 | – | 26.9 µM (active) |
| COc1ccc(C(C)n2c(C)c3c(C)nnc(C)c3c2C)cc1 (configuration not stated) | -20.6% | – |
| CCc1ccccc1-n1c(SCC(=O)Nc2ccc(C)cc2)nc2n[nH]c(C)c2c1=N | – | 13.5 µM (active) |
| CN1C(=O)c2ccccc2Sc2ccc(NC(=O)NCc3ccc(Cl)cc3)cc21 | – | 23.9 µM (active) |
| Cn1c(=O)n(C)c2cc(NS(=O)(=O)c3ccccc3)c(NCc3ccccc3)cc21 | 4.2% | – |
| O=C(CSc1nccn1Cc1ccc(F)cc1)Nc1nc2ccccc2s1 | -4.54% | – |
